Experimental data: PubChem BioAssay (NCI)
About 83,000 compounds went through this panel and 20% of them were active in at least one assay; those are over-represented in the sample as a whole.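 Step 1: grow cells in 96-well plates. Step 2: add test compound at a single concentration. Step 3: incubate 48 h. Step 4: record percent growth.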 Activity calls are given as the source filed them. Rule for the calls: active = growth percent below 10; inactive = the rest.

tested on: NCI-H23 lung; assay: NCI-60 one-dose screen, 48 h (100 = growth as untreated, 0 = no growth, -100 = all killed); settings: 10 µM unless noted

Row | SMILES | growth
1 | CCOC(=O)c1cc(C(=O)c2ccc(O)c(O)c2)n2ccc(-c3ccn4c(C(=O)c5ccc(O)c(O)c5)cc(C(=O)OCC)c4c3)cc12 | 96.7% (inactive)
2 | CC1C(/C=N/Nc2ccccc2)C(C#N)(C#N)C1(C#N)C#N (stereo not given) | 78.6% (inactive)
3 | O=C(/C=C/c1ccc(C(F)(F)F)cc1)Nc1ccc(C=C2c3ccccc3C(=O)c3ccccc32)cc1 | 49.2% (inactive)
4 | CC/C=C\C[C@H](O)C/C=C1/C(=O)C=C[C@@]1(C)C/C=C\CCCC(=O)OC | 87.2% (inactive)
5 | COc1cc(-c2nn(-c3ccc(C(=O)O)cc3)cc2C(=O)O)ccc1O | 63% (inactive)
6 | COc1ccc(O)c(N=Nc2nccs2)c1 | 87.9% (inactive)
7 | NCCNc1nc(Nc2ccc(-c3nc4ccccc4[nH]3)cc2)c2cn[nH]c2n1 | 57.9% (inactive)
8 | COc1cc(-c2nn(-c3ccc(Br)cc3)cc2C(=O)O)ccc1O | 89.5% (inactive)
9 | OCCN1CCN(c2nc(Nc3ccc(-c4nc5ccccc5[nH]4)cc3)c3cn[nH]c3n2)CC1 | -75.6% (active)
10 | O=c1oc2c(C(F)(F)F)cccc2cc1-c1csc(Nc2ccc(OCCF)cc2)n1 | 24.2% (inactive)
11 | N#Cc1nnn(-c2ccc(S(N)(=O)=O)cc2)c1NC(=O)CCl | 100% (inactive)
12 | C=C1C(=O)O[C@H]2[C@H]1CC/C(C=Nc1ccc(C(F)(F)F)cc1N)=C\CC[C@@]1(C)O[C@@H]21 | 12.4% (inactive)
13 | CSc1ccc(-c2ccccc(=O)c2O)cc1 | 21.9% (inactive)
14 | Clc1ccc2c(NCCNc3nc(N4CCCCC4)nc4ccccc34)ccnc2c1 | 54.3% (inactive)
15 | Cn1ccnc1C(=O)/C=C/c1ccc(CC(=O)Nc2ccccc2)cc1 | 18.9% (inactive)
16 | CC(C)CSc1nc(N)nc2c1ncn2C1OC(CO)C(O)C1O (stereo not given) | 106% (inactive)
17 | Cc1cc(N[C@@H]2CCC[C@H](Nc3ccnc4cc(Cl)ccc34)C2)nc(N2CCCCCC2)n1 | -30.3% (active)
18 | CC(C)(CCCN=C(N)Nc1ccc(Cl)cc1)c1ccc(F)cc1 | 55.6% (inactive)

Row | SMILES | growth
19 | COc1ccc(-c2nc(SCC(=O)Nc3ccc(C(=O)/C=C/c4ccc(Cl)cc4)cc3)[nH]c(=O)c2C#N)cc1 | 85.4% (inactive)
20 | FC(F)(F)Oc1ccc2nc3nc4ccc[nH]c4cc3c2c1 | 64.7% (inactive)
21 | CCOC(=O)C(C)(C#N)C1C=CCCC1 (stereo not given) | 83.3% (inactive)
22 | O=C1/C(=C/c2ccc(OCCCOc3ccc(Cl)cc3)cc2)N=C2SCCCN12 | 49.7% (inactive)
23 | COc1cc(-c2nn(-c3ccc(C)cc3)cc2C(=O)O)ccc1O | 89.1% (inactive)
24 | CC(=O)c1cc2c(N)c(C(=O)Nc3cccc(F)c3C)sc2nc1C | 94.2% (inactive)
25 | COc1ccc(C2C(C#N)=C(N)Oc3n[nH]c(-c4cccs4)c32)cc1I (stereo not given) | 92.8% (inactive)
26 | CC(=O)c1cc(C(=O)c2ccc3c(c2)Sc2ccccc2N3)n2ccccc12 | 24.1% (inactive)
27 | CCOC(=O)c1c(C(=O)OCC)c2cc(-c3ccn4c(C(=O)c5ccccc5)c(C(=O)OCC)c(C(=O)OCC)c4c3)ccn2c1C(=O)c1ccccc1 | 88.8% (inactive)
28 | Cc1cc(N2CCCC2)nc(NC2CCCC(Nc3ccnc4cc(Cl)ccc34)C2)n1 (stereo not given) | -41.4% (active)
29 | COc1ccc2c(c1)CC/C(=C\c1cncc(Br)c1)C2=O | 92.7% (inactive)
30 | CCc1nc(N)nc(N)c1C#CC(C)c1ccc(-c2ccncc2)cc1Cl (stereo not given) | 16.2% (inactive)
31 | CC(=O)O[C@H]1C(=O)[C@@]2(C)[C@H]([C@H](OC(=O)c3ccccc3)[C@]3(O)C[C@H](OC(=O)[C@H](OC(=O)CCC(=O)OC4CCC(S/N=C(N)/N=C(\N)N(C)C)CC4)[C@@H](NC(=O)c4ccccc4)c4ccccc4)C(C)=C1C3(C)C)[C@]1(OC(C)=O)CO[C@@H]1C[C@@H]2O (stereo not given in full) | 39.3% (inactive)
32 | CCNC(=O)Oc1ccc(/C(=C(\C)c2ccc(Cl)cc2)c2ccc(OCCN3CCCCC3)cc2)cc1 | 65.1% (inactive)
33 | CCOc1ccc(C(C)=O)cc1NC(=O)c1cccc(-c2nnn(CC)n2)c1 | 42.6% (inactive)
34 | CC/C=C\C[C@H]1C/C=C2/C(=O)C=C[C@H]2C/C=C\CCCC(=O)O1 | 39.4% (inactive)
35 | COc1cccc2c1C(=O)c1c(O)c3c(c(O)c1C2=O)C[C@](O)(C(=O)CO)C[C@H]3O[C@@H]1C[C@@H](NC(=O)CCCCCN(C)C2(c3ccc(F)cc3)CC3CCC2C3)[C@H](O)[C@@H](C)O1 (stereo not given in full) | 40.8% (inactive)
